PubChem BioAssay (NCATS)
Results filed as inconclusive are left out. The source made the active and inactive calls. Calls come from the whole dose curve; as a rule, active = well fitted curve in the direction sought with a large enough effect; inconclusive = small, poorly fitted or top-dose-only effect, or another doubt; inactive = no such curve, though single readings can be large; an effect the other way counts as inactive or inconclusive. Numbered stars: 1 amine (or outer) side, 2 acyl side, 3 side chain; on linkers, the order of the positions; unused ones are H or OH. Bridge positions count the residues as written; N and C are the ends. Square brackets hold non-standard residues; d marks the D form. Peptide text beside a SMILES is read from it. I, II: the chains in the order shown. Actinocin(9to1) = Cc1c2oc3c(C)ccc(C(=O)[*:1])c3nc-2c(C(=O)[*:2])c(N)c1=O; NMeV = CN[C@H](C(=O)O)C(C)C; Sar = CNCC(=O)O

Legend:
[1] = MultiTox-Fluor Cytotoxicity Assay - LYMP1-001 - Dead Cells (AID 946);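 note: cells exposed to compound for 16 h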; note: potency is the fitted concentration of half-maximal effect
Procedure, shortened: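 AC50 from Hill fit of concentration-response; data normalized to DMSO (basal) and 15 uM tetraoctylammonium bromide (100%). LYMP1-001 lymphoblastoid cells, 2500/well, 16 hr compound at 37 C; dead-cell protease fluorescence, Ex/Em 485/520.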

[2] = MultiTox-Fluor Cytotoxicity Assay - LYMP1-001 - Live Cells (AID 947); note: potency is the fitted concentration of half-maximal effect
[3] = Cell Viability - LYMP1-002 - Assay at 16 hr (AID 948); note: potency is the fitted concentration of half-maximal effect
Procedure, shortened: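 Seed 2500 LYMP1-002 cells per well in complete medium and hold 5 hr at 37 C. Add compound across a concentration series and incubate 16 hr at 37 C. Add CellTiter-Glo, wait 30 min at room temperature, read luminescence.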

[4] = MultiTox-Fluor Cytotoxicity Assay - LYMP1-003 - Dead Cells (AID 961);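 note: cells exposed to compound for 16 h at 37 °C; nearly all actives have a fitted effect of over 70% in size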; note: potency is the fitted concentration of half-maximal effect
Procedure, shortened: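 Human lymphoblastoid LYMP1-003 cells (2500/well) were treated with compounds for 16 hr at 37 C in complete medium. Dead-cell protease release was read by bis-AAF-R110 fluorescence (Ex/Em 485/520). AC50 came from Hill fits, normalized to DMSO and 15 uM tetraoctylammonium bromide.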

[5] = MultiTox-Fluor Cytotoxicity Assay - LYMP1-003 - Live Cells (AID 962);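 note: cells exposed to compound for 16 hours at 37 °C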; note: potency is the fitted concentration of half-maximal effect
Procedure, shortened: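 Cells plated at 2500 per well and incubated 5 hr; compounds added and incubated 16 hr at 37 C; MultiTox-Fluor reagent added for 60 min at room temperature; fluorescence of liberated AFC measured at 405/510 nm.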

[6] = Cell Viability - LYMP1-003 - Assay at 24 hr (AID 963); note: potency is the fitted concentration of half-maximal effect
Procedure, shortened: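 Acute toxicity in LYMP1-003 lymphoblastoid cells: 24 hr compound treatment at 37 C, ATP measured with CellTiter-Glo after 30 min at room temperature. AC50 derived by fitting the Hill equation to qHTS titrations.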

[7] = MultiTox-Fluor Cytotoxicity Assay - LYMP1-002 - Dead Cells (AID 960); note: nearly all actives have a fitted effect of over 60% in size; note: potency is the fitted concentration of half-maximal effect
Procedure, shortened: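 Acute cytotoxicity in a human lymphoblastoid line is scored as rising dead-cell protease signal after 16 hr exposure at 37 C, measured fluorometrically (485/520).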

[8] = Cell Viability - LYMP1-003 - Assay at 40 hr (AID 964); note: nearly all actives have a fitted effect of over 60% in size; note: potency is the fitted concentration of half-maximal effect
Procedure, shortened: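 This qHTS cytotoxicity screen treats human lymphoblastoid cells (LYMP1-003) with compounds for 40 hr and quantifies cellular ATP via luciferase luminescence.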

[9] = molecular target: Pyruvate kinase (Leishmania mexicana) (UniProt Q27686); experiment: qHTS Validation Assay for Inhibitors of Leishmania Mexicana Pyruvate Kinase (AID 945)
Procedure, shortened: (§1)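 The enzyme is a highly purified E451W mutant of LmPYK used at 0.2 nM. It converts 0.5 mM PEP and 0.1 mM ADP over 1 h at room temperature; product ATP is quantified by luciferase luminescence relative to DMSO controls.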

[10] = molecular target: Pyruvate kinase (Leishmania mexicana) (UniProt Q27686); experiment: qHTS Validation Assay for Activators of Leishmania Mexicana Pyruvate Kinase (AID 959)
Procedure, shortened: as §1

Measured: Potency

COC1=CC(=O)C[C@@H](C)[C@]12Oc1c(Cl)c(OC)cc(OC)c1C2=O
inactive: [1] | [2] | [3] | [4] | [5] | [6]

CC/C(=C(/CC)c1ccc(O)cc1)c1ccc(O)cc1
inactive: [2] | [3] | [4] | [5] | [6]

COc1cccc2c1C(=O)c1c(O)c3c(c(O)c1C2=O)C[C@@](O)(C(=O)CO)C[C@@H]3O[C@H]1C[C@H](N)[C@H](O)[C@H](C)O1
active: [1] 2.51 µM | [2] 1.58 µM | [3] 3.16 µM | [7] 3.16 µM | [4] 6.31 µM | [5] 0.794 µM | [6] 1.26 µM | [8] 0.398 µM

CN(C)/N=N/c1nc[nH]c1C(N)=O
not listed: [9] | [10]
inactive: all other assays above

C=CCc1ccc(O)c(OC)c1
not listed: [9] | [10]
inactive: all other assays above

Oc1cc(O)c2c(c1)O[C@H](c1ccc(O)c(O)c1)[C@H](O)C2
inactive: [9]

CN1[C@@H]2CC[C@H]1CC(OC(=O)c1c[nH]c3ccccc13)C2 (stereo not given in full)
inactive: [9]

CCCC1O[C@@H]2C[C@H]3[C@@H]4CCC5=CC(=O)C=C[C@]5(C)[C@H]4[C@@H](O)C[C@]3(C)[C@]2(C(=O)CO)O1 (stereo not given in full)
inactive: [9]

Cc1c2oc3c(C)ccc(C(=O)N[C@@H]4C(=O)N[C@H](C(C)C)C(=O)N5CCC[C@H]5C(=O)N(C)CC(=O)N(C)[C@@H](C(C)C)C(=O)O[C@@H]4C)c3nc-2c(C(=O)N[C@@H]2C(=O)N[C@H](C(C)C)C(=O)N3CCC[C@H]3C(=O)N(C)CC(=O)N(C)[C@@H](C(C)C)C(=O)O[C@@H]2C)c(N)c1=O (I: T[dV]P[Sar][NMeV] / II: T[dV]P[Sar][NMeV]; ester I:1-I:C, II:1-II:C; linker I:N-II:N via Actinocin(9to1))
active: [1] 0.0126 µM | [7] 0.0251 µM | [4] 0.0501 µM | [8] 0.005 µM

N[C@@H](Cc1cnc[nH]1)C(=O)O
inactive: [9]

C=C(CC)C(=O)c1ccc(OCC(=O)O)c(Cl)c1Cl
inactive: [2] | [5] | [6]
active: [7] 31.6 µM | [4] 50.1 µM

CC(=O)O[C@]1(C(C)=O)CC[C@H]2[C@@H]3C[C@H](C)C4=CC(=O)CC[C@]4(C)[C@H]3CC[C@@]21C
not listed: [9] | [10]
inactive: all other assays above

C[C@@H]1C(=O)NC2=Nc3cccc(Cl)c3CN21
inactive: [9]

CCCn1c(=O)[nH]c(=O)c2[nH]cnc21
inactive: [9]

CN1CCC[C@@H]1c1cccnc1
inactive: [9]

O=C(O)CCCCC(=O)O
not listed: [9] | [10]
inactive: all other assays above

NC(=NCCCCCCN=C(N)/N=C(\N)Nc1ccc(Cl)cc1)/N=C(\N)Nc1ccc(Cl)cc1
active: [1] 50.1 µM | [2] 39.8 µM | [3] 50.1 µM | [4] 31.6 µM | [5] 50.1 µM | [6] 50.1 µM | [8] 31.6 µM

CNCCC=C1c2ccccc2CCc2ccccc21
inactive: [9]

COc1cc(-c2ccc(=O)[nH]n2)ccc1OC(F)F
inactive: [9]

C[N+]1(CCCCC[N+]2(C)CCCC2)CCCC1
inactive: [9]

Nc1cc(Cl)c(NC2=NCCN2)c(Cl)c1
inactive: [9]

O=C(O)c1cc2cc(Cc3cccnc3)ccc2o1
inactive: [10]

CC(C)(C)CC(C)(C)c1ccc(OCCOCC[N+](C)(C)Cc2ccccc2)cc1
active: [3] 50.1 µM | [6] 50.1 µM | [8] 31.6 µM

Oc1ccc(Cl)cc1Sc1cc(Cl)ccc1O
inactive: [1] | [5]

CCCCCCc1ccc(O)cc1O
inactive: [1] | [2] | [3] | [4] | [5] | [6]

CC(C)COC(=O)OCN1C(=O)CN(CCN2CC(=O)N(COC(=O)OCC(C)C)C(=O)C2)CC1=O
inactive: [9]

CC(=O)Oc1ccc(C(c2ccc(OC(C)=O)cc2)c2ccccn2)cc1
not listed: [9] | [10]
inactive: all other assays above

Oc1c(Cl)cc(Cl)cc1Sc1cc(Cl)cc(Cl)c1O
active: [8] 39.8 µM
not listed: [9] | [10]
inactive: all other assays above

O=C1CCC(c2ccc(-n3ccnc3)cc2)=NN1
inactive: [9]

Nc1ccc(C(=O)O)cc1
not listed: [2] | [9] | [10]
inactive: all other assays above

CC(O)C(=O)O (stereo not given)
not listed: [9] | [10]
inactive: all other assays above

Oc1c(I)cc(Cl)c2cccnc12
active: [7] 31.6 µM | [8] 39.8 µM
inactive: [1]

O=C1OC(c2ccc(O)cc2)(c2ccc(O)cc2)c2ccccc21
active: [7] 15.8 µM
not listed: [2] | [9] | [10]
inactive: all other assays above

O=c1ccc2ccccc2o1
not listed: [9] | [10]
inactive: all other assays above

C[C@]12CC[C@@H]3c4ccc(O)cc4CC[C@H]3[C@@H]1CC[C@@H]2O
not listed: [7] | [10]
inactive: all other assays above

Oc1ccc(O)cc1
active: [3] 31.6 µM | [7] 12.6 µM | [4] 12.6 µM | [5] 50.1 µM | [6] 39.8 µM | [8] 12.6 µM
inactive: [9]

C1CCc2nnnn2CC1
inactive: [9]

COc1cccc2c1C(=O)c1c(O)c3c(c(O)c1C2=O)C[C@@](O)(C(C)=O)C[C@@H]3O[C@H]1C[C@H](N)[C@H](O)[C@H](C)O1
active: [1] 0.501 µM | [2] 0.631 µM | [3] 0.794 µM | [7] 12.6 µM | [4] 1 µM | [5] 0.501 µM | [6] 1 µM | [8] 0.398 µM
